Tau fibril ThT: inhibitors of human tau fibril formation, thioflavin T binding | P10636 | recombinant tau K18 P301L, heparin-induced fibrillization, ThT fluorescence | Potency, µM (titrated, usually from 57.4 µM), usual class: inhibitors | actives 2.1% (n = 270,000) | AID 1460; also: nearly all actives have a fitted effect of over 55% in size
Target sequence (P10636 561-689 P618L limits assumed): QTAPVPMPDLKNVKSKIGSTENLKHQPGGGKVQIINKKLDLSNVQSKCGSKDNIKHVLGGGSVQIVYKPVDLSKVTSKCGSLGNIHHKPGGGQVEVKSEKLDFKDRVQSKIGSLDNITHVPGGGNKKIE
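Using a mix of unlabeled (15 uM) and Alexa 594-labeled (0.24 uM) tau K18 P301L, heparin-triggered fibrillization over 6 hr at 37 C was scored by ThT fluorescence.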
Tau fluor counter: counter-screen for tau fibril formation inhibitors; actives 0.93% (n = 280,000); Potency, µM (top dose mostly 57.7 µM); tau K18 P301L (four-repeat tau fragment) Alexa594 fluorescence, heparin fibrillization; also: nearly all actives have a fitted effect of over 55% in size
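Human K18 P301L tau (15 uM unlabeled plus 0.24 uM Alexa 594-labeled, final) in 100 mM sodium acetate pH 7 was mixed with compound and 20 uM heparin and incubated 6 hr at 37 C.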
Tau fibril FP: inhibitors of human tau fibril formation; Potency, µM (top dose mostly 57.7 µM), most hits filed as inhibitors; P10636; actives 0.39% (n = 280,000); K18 P301L tau heparin fibrillization, Alexa594 FP, 6 h; also: nearly all actives have a fitted effect of over 55% in size
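Quantitative HTS format: compounds meet 15 uM recombinant K18 P301L tau and Alexa 594-tau tracer in 100 mM sodium acetate pH 7; 20 uM heparin triggers fibrillization at 37 C over 6 hr; FP gives the signal.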
TRb SRC2 PPI: inhibitors of human thyroid hormone receptor beta-SRC2 interaction | actives 0.065% (n = 280,000) | AID 1469 | TRbeta-SRC2 peptide binding, fluorescence polarization; receptor liganded with 1 µM T3 | P10828 | Potency, µM (series often up to 106 µM), actives largely listed as inhibitors; also: nearly all actives have a fitted effect of over 50% in size
Target sequence (P10828 whole entry, looked up): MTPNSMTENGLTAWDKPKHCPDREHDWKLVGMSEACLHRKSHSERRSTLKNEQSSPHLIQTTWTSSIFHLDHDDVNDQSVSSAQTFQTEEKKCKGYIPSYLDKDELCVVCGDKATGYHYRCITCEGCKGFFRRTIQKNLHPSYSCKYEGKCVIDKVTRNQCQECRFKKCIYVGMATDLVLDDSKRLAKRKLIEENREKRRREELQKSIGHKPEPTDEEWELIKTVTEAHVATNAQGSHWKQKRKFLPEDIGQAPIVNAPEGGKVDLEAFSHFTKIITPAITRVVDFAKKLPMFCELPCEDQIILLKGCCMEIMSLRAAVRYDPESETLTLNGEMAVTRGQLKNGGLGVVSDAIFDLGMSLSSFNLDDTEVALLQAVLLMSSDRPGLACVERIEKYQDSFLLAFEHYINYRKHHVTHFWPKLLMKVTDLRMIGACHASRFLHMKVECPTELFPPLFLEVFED
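Assay buffer: 20 mM Tris-HCl, 100 mM NaCl, 10% glycerol, 1 mM EDTA, 0.01% NP-40, 1 mM DTT, 1 uM T3, 5% DMSO; TRb LBD 0.6 uM, Texas Red SRC2 20 nM; FP after 5 hr.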
JMJD2E inh: blocks human JMJD2E demethylase activity; Potency, µM (top dose mostly 57.1 µM), actives largely listed as inhibitors; actives 1.6% (n = 230,000); JMJD2E catalytic domain, FDH-coupled NADH fluorescence (FDH is formaldehyde dehydrogenase); B2RXH2; AID 2147; active = well fitted inhibition curve with a large enough effect, not every such curve was filed as active; inconclusive = small, poorly fitted or top-dose-only effect, or another doubt; inactive = no such curve, though single readings can be large or run the other way; also: nearly all actives have a fitted effect of over 50% in size
TexasRed fluor: Texas Red fluorescence interference in TRb-SRC2 counter-screen. TRb/SRC2 Texas Red total fluorescence interference. Potency, µM (titrated, usually from 106 µM). actives 0.29% (n = 280,000). AID 1479; active = well fitted curve in either direction with a large enough effect; inconclusive = small, poorly fitted or top-dose-only effect
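Flags fluorescent or light-absorbing compounds by total fluorescence, S + 2P, at 555 nm excitation and 632 nm emission. Mixture: 20 nM Texas Red SRC2 peptide, 0.6 uM human TRb LBD, 1 uM T3, 5% DMSO; compound exposure 5 h at ambient temperature.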
Each line names hits and unclear results; the compound was inactive in the other large screens; [ ] = remark or other dose. The list is not random: actives were taken first. Their share in the collection is about 3.5%. Unless noted, calls follow the shape of the dose curve; as a rule, active = well fitted curve in the direction sought with a large enough effect; inconclusive = small, poorly fitted or top-dose-only effect, or another doubt; inactive = no such curve, though single readings can be large; an effect the other way counts as inactive or inconclusive.

Cc1cc(C)c2c(=O)n(CC(=O)NC3CCCC3)sc2n1	Tau fibril ThT 12.6µM, Tau fibril FP 14.1µM, JMJD2E inh inconclusive
CCCCc1ccc(NC(=O)N[C@@H](C)C(=O)O)cc1	none
C(=N\Nc1nc(-c2ccccc2)cs1)/c1ccco1	Tau fibril ThT 14µM, Tau fluor counter 14µM[quencher], Tau fibril FP inconclusive, JMJD2E inh inconclusive
O=c1c2ccccc2n2c(-c3ccccc3F)nnc2n1CCc1ccccc1	none (no result: JMJD2E inh)
CCCCC1=CC2=C(OC(C)=O)C(=O)C(C)(OC(=O)c3ccc(Cl)nc3)C(=O)C2=CO1 (configuration not stated)	Tau fibril ThT 22.4µM, Tau fluor counter inconclusive, Tau fibril FP inconclusive
COc1cc2cc3c(N)c(C(=O)NCc4ccco4)sc3nc2cc1OC	Tau fibril ThT 14µM, Tau fluor counter inconclusive, JMJD2E inh inconclusive
CCOC(=O)c1c(C2COc3ccccc3O2)csc1N (configuration not stated)	Tau fibril ThT inconclusive, Tau fluor counter 25µM[quencher]
CCCSc1cc(NCCOC(=O)CCC)c([N+](=O)[O-])c2nonc12	Tau fibril ThT inconclusive, Tau fluor counter inconclusive
O=C(COC(=O)c1sc2ccccc2c1Cl)NCC1CCCCC1	none
CCOC(=O)c1c(NC(=O)/C=C/C(=O)O)sc(C)c1-c1ccc(Cl)cc1	Tau fibril ThT 32µM, Tau fibril FP inconclusive, TRb SRC2 PPI inconclusive
CC(C)Cc1nc2n[nH]c(N)c2c2c1COC(C)(C)C2	none
CN(Cc1c(O)ccc2c1oc(=O)c1ccccc12)C1CCCCC1	JMJD2E inh 25µM
CN1\C(=C/C=C/C=C/C=[N+](C)C)C(C)(C)c2ccccc21	Tau fibril ThT 3.5µM, Tau fluor counter 1.6µM[fluorescent], Tau fibril FP inconclusive, TRb SRC2 PPI inconclusive, JMJD2E inh inconclusive, TexasRed fluor 50µM[fluorescent]
COc1ccc(/C=N/NC(=O)C2C(=O)NCC2c2ccccc2)c(OC)c1 (configuration not stated)	none
O=C(N/N=C\c1ccccc1O)c1ccccc1O	JMJD2E inh 5.01µM
COc1c(O)cc2c(c1O)C1OC(CO)C(O)[C@H](O)[C@H]1OC2=O (some centres not stated)	none
O=C(Cn1c2ccccc2c(=O)c2ccccc21)N/N=C/c1cc([N+](=O)[O-])ccc1N1CCCCCC1	none
COc1cccc(/C=N\NC(=O)C2C(=O)NCC2c2ccccc2)c1O (configuration not stated)	JMJD2E inh 28.2µM
Cc1ccc(C(=O)c2coc3ccc(OCC(=O)O)cc23)cc1	none
CCOC(=O)C1CCCN(c2cc(NCCCO)c([N+](=O)[O-])c3nonc23)C1 (configuration not stated)	none
COc1cccc(/C=N/NC(=O)c2cnccn2)c1O	Tau fibril ThT inconclusive, JMJD2E inh 11.2µM
COC(=O)C1=C(C)N(C)C(=O)/C1=C\c1ccco1	Tau fibril ThT inconclusive
C=C(C)c1cccc(C(C)(C)NC(=O)NC(c2ccccc2)c2ccc(OC)cc2)c1 (configuration not stated)	none
COc1ccc(-c2cccc(C(=O)Nc3ccccc3C)c2)cc1	none
COc1ccc(N2C(=O)c3ccccc3C2=O)cc1	none
CCOC(=O)c1c(C)oc2c1cc(O)c1ccccc12	Tau fibril ThT inconclusive, Tau fibril FP inconclusive
O=C1c2ccccc2-c2onc3c(N4CCN(C5CCCCC5)CC4)cc(NCCO)c1c23	Tau fibril ThT 7.1µM, Tau fluor counter inconclusive (no result: JMJD2E inh)
Cc1cc(OCCCC(=O)N2CCCCC2)cc(C)c1Cl	Tau fibril ThT inconclusive
O=C(O)CCCN1C(=O)/C(=C/c2cn(-c3ccccc3)nc2-c2cccs2)SC1=S	Tau fibril ThT 15.8µM, Tau fibril FP inconclusive
COc1ccccc1-c1ccc(/C=C2/C=C(CC(C)C)OC2=O)o1	Tau fibril ThT 8.9µM, JMJD2E inh inconclusive
O=C(Nc1cccc(S(=O)(=O)N2CCCCC2)c1)c1ccccn1	none
CC1=C(c2ccccc2)[N+](=O)C2(CCCC2)N1[O-]	none
COc1ccc(-c2oc(NC(=O)CCl)c(C#N)c2-c2ccc(OC)cc2)cc1	Tau fibril ThT 25µM, Tau fluor counter 16µM[quencher], JMJD2E inh inconclusive
COc1ccccc1N=Nc1nc(-c2ccccc2)c(-c2ccccc2)[nH]1	Tau fibril ThT 3.55µM, Tau fluor counter inconclusive
CCOc1ccc(CCNC(=O)c2cnc3sc(N4CCCC4)nn3c2=O)cc1	none (no result: JMJD2E inh)
CC(=O)c1ccc(NC(=O)c2cc(C)nn2-c2ccccc2)cc1	none (no result: JMJD2E inh)
Cc1[nH]c2ccccc2c1/C=N/Nc1ccccc1[N+](=O)[O-]	Tau fibril ThT 1.8µM, Tau fluor counter 2µM[quencher], Tau fibril FP inconclusive
CCOC(=O)c1ccc(N=C2SC(C(=O)NC)CC(=O)N2Cc2ccc(F)cc2)cc1 (configuration not stated)	Tau fibril FP inconclusive
CCOC(=O)C1(Cc2ccc(OC)cc2)CCN(C(=O)c2cc3ccccc3[nH]2)CC1	Tau fibril ThT inconclusive, JMJD2E inh inconclusive
Cc1c(C(=O)Nc2ccc(-c3nc4cc(Cl)ccc4o3)cc2)oc2ccccc12	TexasRed fluor 112µM[quencher] (no result: JMJD2E inh)
CCc1ccc(S(=O)(=O)c2nnn3c2nc(Nc2ccc(F)cc2)c2cc(Cl)ccc23)cc1	Tau fluor counter inconclusive, Tau fibril FP 14µM (no result: JMJD2E inh)
COc1cc(C(=O)NC(=S)NNC(=O)c2cnccn2)cc(OC)c1OC	Tau fibril ThT inconclusive, JMJD2E inh 11.2µM
COc1ccc(C2/C(=C(\O)c3cccc(OC)c3)C(=O)C(=O)N2c2ccccn2)cc1 (configuration not stated)	JMJD2E inh inconclusive (no result: TRb SRC2 PPI, TexasRed fluor)
Cc1ccc(C(NC(=O)C(C)C)c2cc([N+](=O)[O-])c3cccnc3c2O)cc1 (configuration not stated)	Tau fibril ThT inconclusive, JMJD2E inh 20µM
COc1ccc(CN2CCCCC2c2cccnc2)c(OC)c1C (configuration not stated)	none
Cc1ccc(C)n1-c1sccc1C(=O)O	Tau fibril ThT 32µM, Tau fibril FP inconclusive
Oc1c(Br)cc(Br)cc1C=NCc1ccc(F)cc1	Tau fibril ThT 20µM, Tau fibril FP inconclusive, JMJD2E inh inconclusive
CCC(=O)Nc1ccc(S(=O)(=O)NCc2ccc3c(c2)CCN3C(=O)c2ccc(C)cc2)cc1	none (no result: JMJD2E inh)
Cc1ccc(N/C=C/c2onc(C)c2[N+](=O)[O-])cc1	Tau fibril ThT 0.631µM
O=c1c(N2CCN(c3cccc(C(F)(F)F)c3)CC2)csc2ccc(Cl)cc12	Tau fibril ThT 15.8µM (no result: JMJD2E inh)
CC(CCc1ccc(O)cc1)NCCc1ccc(O)c(O)c1 (configuration not stated)	Tau fibril ThT inconclusive, JMJD2E inh inconclusive
Clc1ccc(N=c2ssnc2Cl)cc1	Tau fibril ThT 12.6µM, Tau fibril FP 17.8µM, JMJD2E inh 10µM
O=C(CSCc1ccccc1F)NCc1ccccc1	JMJD2E inh inconclusive

Assay outcomes as filed in PubChem BioAssay.
